Tests used:
[1] = biological target: Mitogen-activated protein kinase kinase kinase kinase 4 (Homo sapiens) (UniProt O95819); details: at 1 µM;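 further: reported figure is an averaged inhibition value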
[2] = biological target: Dual specificity mitogen-activated protein kinase kinase 1 (Homo sapiens) (UniProt Q02750); details: at 0.1 µM
[3] = biological target: Dual specificity mitogen-activated protein kinase kinase 1 (Homo sapiens) (UniProt Q02750); details: at 1 µM
[4] = biological target: Misshapen-like kinase 1 (Homo sapiens) (UniProt Q8N4C8); details: at 0.1 µM
[5] = biological target: Misshapen-like kinase 1 (Homo sapiens) (UniProt Q8N4C8); details: at 1 µM
[6] = biological target: T1, Serine/threonine-protein kinase 4 (Homo sapiens) (UniProt Q13043); details: at 0.1 µM
T1 sequence (whole entry): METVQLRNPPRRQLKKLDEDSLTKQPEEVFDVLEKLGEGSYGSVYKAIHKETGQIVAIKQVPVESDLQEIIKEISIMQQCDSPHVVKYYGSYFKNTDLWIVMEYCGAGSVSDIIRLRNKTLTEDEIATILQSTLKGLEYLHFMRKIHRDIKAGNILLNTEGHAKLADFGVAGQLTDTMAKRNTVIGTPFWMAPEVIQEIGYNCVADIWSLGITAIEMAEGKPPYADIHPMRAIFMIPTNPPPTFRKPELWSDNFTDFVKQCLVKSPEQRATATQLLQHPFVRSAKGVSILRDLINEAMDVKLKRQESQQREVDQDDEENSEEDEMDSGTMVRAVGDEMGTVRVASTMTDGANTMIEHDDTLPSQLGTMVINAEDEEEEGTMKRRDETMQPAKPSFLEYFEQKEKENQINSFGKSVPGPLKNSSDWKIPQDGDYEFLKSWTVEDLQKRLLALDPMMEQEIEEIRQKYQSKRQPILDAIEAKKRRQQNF

[7] = biological target: T1, Serine/threonine-protein kinase 4 (Homo sapiens); details: at 1 µM
[8] = biological target: T2, Serine/threonine-protein kinase 3 (Homo sapiens) (UniProt Q13188); details: at 0.1 µM
T2 sequence (whole entry): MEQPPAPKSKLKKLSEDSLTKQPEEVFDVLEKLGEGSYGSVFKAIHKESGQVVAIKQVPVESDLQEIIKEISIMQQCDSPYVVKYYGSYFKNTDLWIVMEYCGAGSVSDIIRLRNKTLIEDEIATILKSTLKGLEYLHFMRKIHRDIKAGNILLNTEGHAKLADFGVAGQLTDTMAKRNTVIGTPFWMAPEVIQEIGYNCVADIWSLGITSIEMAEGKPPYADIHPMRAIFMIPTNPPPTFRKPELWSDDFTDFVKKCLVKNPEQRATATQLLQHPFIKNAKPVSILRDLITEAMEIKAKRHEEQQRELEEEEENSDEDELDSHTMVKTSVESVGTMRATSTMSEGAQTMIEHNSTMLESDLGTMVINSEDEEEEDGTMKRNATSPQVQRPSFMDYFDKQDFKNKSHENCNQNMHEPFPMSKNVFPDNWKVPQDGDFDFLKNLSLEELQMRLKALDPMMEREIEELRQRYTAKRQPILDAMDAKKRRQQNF

[9] = biological target: T2, Serine/threonine-protein kinase 3 (Homo sapiens); details: at 1 µM
[10] = biological target: Serine/threonine-protein kinase 26 (Homo sapiens) (UniProt Q9P289); details: at 0.1 µM
[11] = biological target: Serine/threonine-protein kinase 26 (Homo sapiens) (UniProt Q9P289); details: at 1 µM
[12] = biological target: Serine/threonine-protein kinase PAK 1 (Homo sapiens) (UniProt Q13153); details: at 0.1 µM
[13] = biological target: Serine/threonine-protein kinase PAK 1 (Homo sapiens) (UniProt Q13153); details: at 1 µM
[14] = biological target: Serine/threonine-protein kinase PAK 2 (Homo sapiens) (UniProt Q13177); details: at 0.1 µM
[15] = biological target: Serine/threonine-protein kinase PAK 2 (Homo sapiens) (UniProt Q13177); details: at 1 µM
[16] = biological target: Serine/threonine-protein kinase PAK 3 (Homo sapiens) (UniProt O75914); details: at 0.1 µM
[17] = biological target: Serine/threonine-protein kinase PAK 3 (Homo sapiens) (UniProt O75914); details: at 1 µM
[18] = biological target: Serine/threonine-protein kinase PAK 5 (Homo sapiens) (UniProt Q9P286); details: at 0.1 µM
[19] = biological target: Serine/threonine-protein kinase PAK 5 (Homo sapiens) (UniProt Q9P286); details: at 1 µM
[20] = biological target: Serine/threonine-protein kinase PAK 6 (Homo sapiens) (UniProt Q9NQU5); details: at 0.1 µM;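 further: mean PAK6 inhibition reported from the GSK PKIS screen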
Chain of Serine/threonine-protein kinase PAK 6 (Homo sapiens) (Q9NQU5 whole entry, looked up): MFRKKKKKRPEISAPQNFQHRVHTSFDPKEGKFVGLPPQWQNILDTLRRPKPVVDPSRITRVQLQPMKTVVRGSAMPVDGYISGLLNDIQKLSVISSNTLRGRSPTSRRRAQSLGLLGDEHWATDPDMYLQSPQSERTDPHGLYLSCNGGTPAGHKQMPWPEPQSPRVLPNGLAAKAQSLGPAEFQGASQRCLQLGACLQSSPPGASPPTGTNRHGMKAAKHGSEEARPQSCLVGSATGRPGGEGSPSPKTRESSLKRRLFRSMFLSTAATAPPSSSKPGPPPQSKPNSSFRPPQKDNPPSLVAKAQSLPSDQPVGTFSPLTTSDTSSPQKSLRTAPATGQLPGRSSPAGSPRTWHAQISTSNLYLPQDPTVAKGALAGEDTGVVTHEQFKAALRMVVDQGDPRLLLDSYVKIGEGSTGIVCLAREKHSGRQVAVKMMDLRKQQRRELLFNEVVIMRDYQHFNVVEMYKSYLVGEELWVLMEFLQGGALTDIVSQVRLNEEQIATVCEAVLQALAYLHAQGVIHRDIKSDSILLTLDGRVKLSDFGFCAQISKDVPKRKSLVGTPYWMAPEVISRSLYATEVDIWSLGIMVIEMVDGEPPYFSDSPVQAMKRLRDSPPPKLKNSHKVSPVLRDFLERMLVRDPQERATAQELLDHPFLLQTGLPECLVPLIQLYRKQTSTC

Chain of Serine/threonine-protein kinase PAK 3 (Homo sapiens) (O75914 whole entry, looked up): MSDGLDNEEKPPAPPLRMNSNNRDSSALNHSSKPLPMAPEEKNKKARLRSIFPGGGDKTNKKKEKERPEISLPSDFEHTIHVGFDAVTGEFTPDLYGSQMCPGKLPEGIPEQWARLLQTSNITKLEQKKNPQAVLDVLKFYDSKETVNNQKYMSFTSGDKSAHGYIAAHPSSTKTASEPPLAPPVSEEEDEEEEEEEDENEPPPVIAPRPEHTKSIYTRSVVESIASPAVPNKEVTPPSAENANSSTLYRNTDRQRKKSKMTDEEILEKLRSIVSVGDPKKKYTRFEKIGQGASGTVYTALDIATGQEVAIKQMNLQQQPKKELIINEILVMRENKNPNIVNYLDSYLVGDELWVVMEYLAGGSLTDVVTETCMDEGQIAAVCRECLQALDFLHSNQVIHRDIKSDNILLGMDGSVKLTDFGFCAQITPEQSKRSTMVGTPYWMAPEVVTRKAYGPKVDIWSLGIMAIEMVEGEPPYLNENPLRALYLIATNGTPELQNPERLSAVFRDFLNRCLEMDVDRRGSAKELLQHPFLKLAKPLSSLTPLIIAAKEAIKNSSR
Chain of Serine/threonine-protein kinase PAK 1 (Homo sapiens) (Q13153 whole entry): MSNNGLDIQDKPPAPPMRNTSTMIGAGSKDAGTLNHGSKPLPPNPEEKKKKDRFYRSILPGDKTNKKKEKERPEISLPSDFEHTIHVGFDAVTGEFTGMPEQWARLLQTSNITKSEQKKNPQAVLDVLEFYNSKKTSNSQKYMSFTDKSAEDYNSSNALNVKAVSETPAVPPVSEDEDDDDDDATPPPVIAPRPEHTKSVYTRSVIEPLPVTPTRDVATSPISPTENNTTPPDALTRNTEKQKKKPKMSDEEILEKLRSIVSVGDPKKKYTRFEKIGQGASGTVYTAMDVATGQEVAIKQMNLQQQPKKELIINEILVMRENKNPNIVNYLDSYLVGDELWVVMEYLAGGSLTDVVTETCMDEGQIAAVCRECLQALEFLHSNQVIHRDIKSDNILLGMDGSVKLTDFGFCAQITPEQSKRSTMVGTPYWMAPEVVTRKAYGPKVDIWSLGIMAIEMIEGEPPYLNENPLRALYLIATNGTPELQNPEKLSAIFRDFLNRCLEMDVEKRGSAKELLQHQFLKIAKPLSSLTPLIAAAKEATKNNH
Chain of Dual specificity mitogen-activated protein kinase kinase 1 (Homo sapiens) (Q02750 whole entry): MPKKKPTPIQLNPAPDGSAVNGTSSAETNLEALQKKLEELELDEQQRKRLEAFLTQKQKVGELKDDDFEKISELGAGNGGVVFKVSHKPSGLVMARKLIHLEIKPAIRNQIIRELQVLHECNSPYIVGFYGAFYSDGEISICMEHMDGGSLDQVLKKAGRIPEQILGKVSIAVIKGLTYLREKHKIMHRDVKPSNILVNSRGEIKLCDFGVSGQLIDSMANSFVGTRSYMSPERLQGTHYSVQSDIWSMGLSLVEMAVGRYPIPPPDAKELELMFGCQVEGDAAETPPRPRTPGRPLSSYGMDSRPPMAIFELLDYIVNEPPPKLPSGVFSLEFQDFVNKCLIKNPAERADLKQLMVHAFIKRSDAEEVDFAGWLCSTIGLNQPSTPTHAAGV
Chain of Serine/threonine-protein kinase 26 (Homo sapiens) (Q9P289 2-416 limits assumed): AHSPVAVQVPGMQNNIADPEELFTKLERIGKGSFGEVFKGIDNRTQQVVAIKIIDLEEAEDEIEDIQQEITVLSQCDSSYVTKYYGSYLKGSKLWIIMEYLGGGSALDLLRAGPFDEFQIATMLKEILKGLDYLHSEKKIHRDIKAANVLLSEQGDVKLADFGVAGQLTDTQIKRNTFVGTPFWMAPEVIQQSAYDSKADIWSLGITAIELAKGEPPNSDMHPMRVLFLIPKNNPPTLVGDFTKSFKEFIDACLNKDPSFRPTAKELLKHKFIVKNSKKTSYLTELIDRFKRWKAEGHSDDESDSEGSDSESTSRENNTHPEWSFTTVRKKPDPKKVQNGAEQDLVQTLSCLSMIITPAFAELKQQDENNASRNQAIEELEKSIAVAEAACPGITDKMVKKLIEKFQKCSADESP
Chain of Mitogen-activated protein kinase kinase kinase kinase 4 (Homo sapiens) (O95819 2-1239 limits assumed): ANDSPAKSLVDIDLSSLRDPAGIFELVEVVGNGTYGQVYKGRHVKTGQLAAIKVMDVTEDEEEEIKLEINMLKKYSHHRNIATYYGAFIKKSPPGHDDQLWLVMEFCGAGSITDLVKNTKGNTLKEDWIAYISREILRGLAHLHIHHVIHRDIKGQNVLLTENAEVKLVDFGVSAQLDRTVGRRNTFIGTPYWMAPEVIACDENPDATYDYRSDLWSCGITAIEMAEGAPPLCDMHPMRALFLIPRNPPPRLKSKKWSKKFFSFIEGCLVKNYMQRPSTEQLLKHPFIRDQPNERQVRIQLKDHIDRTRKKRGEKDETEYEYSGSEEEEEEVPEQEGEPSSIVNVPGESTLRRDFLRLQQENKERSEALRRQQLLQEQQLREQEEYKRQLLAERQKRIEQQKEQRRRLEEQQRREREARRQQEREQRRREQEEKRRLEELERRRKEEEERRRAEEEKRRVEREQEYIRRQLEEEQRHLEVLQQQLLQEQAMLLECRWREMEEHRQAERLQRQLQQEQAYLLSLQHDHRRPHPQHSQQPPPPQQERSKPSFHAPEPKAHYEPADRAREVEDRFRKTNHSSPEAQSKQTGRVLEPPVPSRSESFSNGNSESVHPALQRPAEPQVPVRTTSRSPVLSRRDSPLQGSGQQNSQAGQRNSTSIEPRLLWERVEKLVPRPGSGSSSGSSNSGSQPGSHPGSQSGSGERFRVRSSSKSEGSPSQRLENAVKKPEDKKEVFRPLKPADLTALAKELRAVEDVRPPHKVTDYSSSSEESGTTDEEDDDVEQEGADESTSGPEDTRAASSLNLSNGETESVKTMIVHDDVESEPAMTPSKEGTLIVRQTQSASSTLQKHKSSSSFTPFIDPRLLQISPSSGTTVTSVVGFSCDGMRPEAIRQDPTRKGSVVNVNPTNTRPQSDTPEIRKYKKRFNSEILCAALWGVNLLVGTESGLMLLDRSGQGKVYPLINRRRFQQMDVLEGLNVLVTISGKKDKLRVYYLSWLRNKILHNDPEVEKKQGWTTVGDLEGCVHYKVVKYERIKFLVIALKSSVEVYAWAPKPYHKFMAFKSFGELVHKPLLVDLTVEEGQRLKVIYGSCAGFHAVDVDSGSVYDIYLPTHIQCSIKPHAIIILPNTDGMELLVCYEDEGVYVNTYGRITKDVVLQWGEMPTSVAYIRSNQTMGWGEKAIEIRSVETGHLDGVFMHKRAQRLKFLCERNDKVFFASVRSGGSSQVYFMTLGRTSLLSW
Chain of Serine/threonine-protein kinase PAK 2 (Homo sapiens) (Q13177 whole entry): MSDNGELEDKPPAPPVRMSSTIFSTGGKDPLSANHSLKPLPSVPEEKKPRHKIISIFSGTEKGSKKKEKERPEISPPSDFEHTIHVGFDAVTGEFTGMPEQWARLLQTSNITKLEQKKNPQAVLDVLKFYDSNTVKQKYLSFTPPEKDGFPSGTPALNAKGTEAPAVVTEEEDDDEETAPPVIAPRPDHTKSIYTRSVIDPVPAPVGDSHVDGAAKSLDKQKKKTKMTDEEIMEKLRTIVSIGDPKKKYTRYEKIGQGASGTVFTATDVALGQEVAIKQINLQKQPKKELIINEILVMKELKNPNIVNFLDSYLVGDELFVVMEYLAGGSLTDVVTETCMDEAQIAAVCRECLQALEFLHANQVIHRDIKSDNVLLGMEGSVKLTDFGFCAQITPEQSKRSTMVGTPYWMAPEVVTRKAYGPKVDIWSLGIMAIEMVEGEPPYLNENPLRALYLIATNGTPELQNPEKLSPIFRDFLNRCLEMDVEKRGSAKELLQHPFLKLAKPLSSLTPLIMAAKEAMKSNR

SMILES	inhibition [1] [%]	inhibition [2] [%]	inhibition [3] [%]	inhibition [4] [%]	inhibition [5] [%]	inhibition [6] [%]	inhibition [7] [%]	inhibition [8] [%]	inhibition [9] [%]	inhibition [10] [%]	inhibition [11] [%]	inhibition [12] [%]	inhibition [13] [%]	inhibition [14] [%]	inhibition [15] [%]	inhibition [16] [%]	inhibition [17] [%]	inhibition [18] [%]	inhibition [19] [%]	inhibition [20] [%]
NS(=O)(=O)c1cccc(-c2cc3ccncc3cc2OCc2ccccc2)c1	11.1	5.91	5.86	7.3	13.4	8	11.9	7.94	11	-2.99	-3.77	7.59	6.92	3.01	2.6	4.78	7.31	-0.43	-0.51	-0.02
N#Cc1c(NC(=O)c2ccccc2F)sc2c1CCCC2	-0.82	0.34	-0.71	-1.75	-2.13	-0.37	3.02	-3.35	1.41	-0.08	1.28	-3.89	1.46	-2.11	-1.55	-2.48	-1.16	-5.99	-0.86	2.44
COC(=O)Nc1nc2cc(Oc3ccc(NC(=O)Nc4cccc(Br)c4)cc3)ccc2[nH]1	5.51	5.03	4	4.61	5.66	3.52	2.71	3.41	3.92	0.49	9.97	-0.8	6.23	0.73	0.39	2.85	2.59	-1.29	-0.7	-5.52
CN(c1ccc(NC(=O)Nc2ccc(OC(F)(F)F)cc2)cc1)c1ccnc(Nc2cccc(S(N)(=O)=O)c2)n1	85.1	3.84	13.7	24.3	80.3	2.75	9.45	4.46	6.49	-1.04	-3.21	1.61	-0.37	0.53	-1.63	2.32	0.7	-3.24	1.16	-3.33
Cc1ccc(NC(=O)CC2CC2)cc1-c1ccc(C(=O)NCC2CC2)cc1	9.33	3.69	2.73	2.74	5.47	5.3	8.01	4.49	5.72	0.36	0.9	5.24	4.74	1.76	1.56	3.33	4.25	6.64	5.74	–
[O-][S+]1CCN(Cc2ccc(-c3ccc4ncnc(Nc5ccc(OCc6ccccc6)c(Cl)c5)c4c3)o2)CC1	3.32	2.1	3.29	-0.23	1.36	0.8	1.83	-0.27	0.41	-0.67	1.64	2.5	4.24	0.11	0.24	0.99	2.19	2.51	1.72	-9.51
FC(F)(F)c1ccc(-c2nn3ncccc3c2-c2ccnc(Nc3ccc4c(c3)OCCO4)n2)cc1	12	1.64	-1.13	2.9	11.5	3.87	7.46	4.21	8.12	6.19	7.92	4.61	0.84	1.32	1.42	3.69	4.75	6.24	11.3	9.3
N#Cc1cccc(Nc2nccc(-c3cnn4ncccc34)n2)c1	64.3	19.5	63	16.6	53.4	8.96	27.6	7.72	24.4	-0.39	3.34	8.03	7.42	1.67	3.52	3.6	5.22	0.7	12.7	-4.74
CN(C)C(=O)O[C@@H]1CN[C@@H](C#Cc2cc3ncnc(Nc4ccc(OCc5cccc(F)c5)c(Cl)c4)c3s2)C1	6.27	-0.21	0.83	2.49	6.17	-1.32	0.53	-2.45	-0.68	0.14	0.17	1.48	2.04	0.43	-0.42	0.58	-0.38	-5.8	–	2.87
Cc1ccc(O)cc1Nc1ccnc2ccc(S(C)(=O)=O)cc12	35.1	7.84	8.37	10.4	30.5	4.65	8.35	5.45	8.06	-0.99	-0.56	9.27	13.3	2.82	2.56	5.79	6.05	1.8	8.34	-3.21
Nc1nccc(-c2c(-c3ccc(F)cc3)nn3cc(C(F)(F)F)ccc23)n1	2.37	1.8	0.93	1.74	1.52	0.23	-0.05	-0.79	-0.81	0.43	0.4	0.65	2.14	-2.44	-1.84	-0.02	-0.21	–	-2.91	3.48
NS(=O)(=O)c1ccc(N/N=C2\C(=O)Nc3ccc(Cl)cc32)cc1	75.5	5.27	5.11	18.5	65.7	21.2	67.5	16.8	56.9	1.38	13.4	3.14	5.51	0.72	1.37	3.71	5.15	4.18	3.28	-3.69
Cc1ccc(C(=O)NC2CC2)cc1-c1ccc2[nH]ncc2c1	-0.85	-3.43	-3.98	-4.28	-1.78	-2.09	1.26	-4.71	-2.04	-0.05	-0.24	-0.61	-2.6	-3.3	-4.55	-4.8	-3.91	-4.55	-2.43	1.46

Source: ChEMBL document CHEMBL1961873, “Compounds: GSK PKIS; Assays: Nanosyn kinase panel” (2012)
